A selection: hits, their analogues and other compounds. The true share with any hit is near 2.9%.
Peg3 promoter – Peg3 promoter-driven luciferase inhibitors, primary screen, cell-based, HeLa, luciferase luminescence; AID 588405, 2011; HeLa PEG-Prom luciferase reporter, overnight; actives 1.7% (n = 360,000); inhibition, % at 20 µM;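 active = inhibition of at least 50% at 20 µM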
LMP1 NFkB inh – EBV LMP1-driven NF-kappaB luciferase reporter inhibitors, primary screen, cell-based, luminescence, single point; inhibition, % at 12.5 µM; AID 504558, 2011; LMP1-induced NF-kappaB luciferase reporter cells; actives 0.69% (n = 350,000); in the data active = inhibition above about 41%;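 also: 0% = neutral control wells and 100% = reference inhibitor control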
KKLEB tox – cytotoxicity in KKLEB CF airway cells, primary screen, cytotoxicity control for CF NF-kB inhibitor project, cell-based, uHTS, fluorescence assay plates. KKLEB CF airway cells viability, ATPlite luminescence, overnight; hits give low values; cells stimulated with P. aeruginosa culture filtrate. activity change (cytotoxicity), % at 5 µM. actives 0.36% (n = 360,000). AID 602141, 2011;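 active = corrected activity change at or below -50% at 5 µM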
CF NFkB inh – inhibitors of PAF-induced NF-kB signaling, primary screen, cell-based, GFP fluorescence, uHTS; KKLEB NF-kB-GFP reporter, GFP fluorescence overnight; inhibition, % at 5 µM; actives 0.86% (n = 360,000);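 active = at least 50% inhibition at 5 µM, scaled per plate between neutral and stimulator controls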;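 also: PAF is a Pseudomonas aeruginosa culture filtrate used as stimulus; plate controls were PAF-stimulated DMSO wells for no effect and unstimulated DMSO wells for full effect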
Shn3 3UTR inh – reduction of Shn3 3'UTR firefly luciferase signal, primary screen, Schnurri-3 inhibitor project, cell-based, Clone20 osteoblasts, set 2; inhibition, % at 12.5 µM; Clone20 osteoblast Shn3 3'UTR firefly luciferase, 24 h; actives 0.52% (n = 360,000); AID 588674, 2011;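 active = mean inhibition of at least 75% with every replicate also reaching 75%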;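 also: 0% = median of neutral control wells and 100% = pilot-screen positive control compound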
HIF-2a inh – HIF-2a reporter inhibitors, primary screen, luminescence, 786-0 RCC cells. actives 0.72% (n = 360,000). 786-0 RCC cells HIF-2a reporter, luciferase luminescence, overnight. AID 624352, 2012. inhibition, % at 18.8 µM;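 active = inhibition of the luminescence signal of 40% or more relative to plate controls, in a single-dose primary screen at 18.75 µM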
CF NFkB conf – inhibitors of PAF-induced NF-kB signaling, retest, confirmation, cell-based, GFP fluorescence, single concentration; inhibition, % at 5 µM; actives 64% (n = 1,300); KKLEB CF airway cells, overnight; shares compounds with CF NFkB inh; AID 602472, 2012; in the data active = inhibition above about 40%;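 also: stimulus PAF is a Pseudomonas aeruginosa filtrate and not platelet activating factor; plate controls were DMSO wells with stimulus for no effect and unstimulated DMSO wells for full effect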
* hit, by the source's call; nt = not tested or not shown; ! = a repeat was not active.

SMILES | Peg3 promoter | LMP1 NFkB inh | KKLEB tox | CF NFkB inh | Shn3 3UTR inh | HIF-2a inh | CF NFkB conf
CCCC1/C(=N/O)CC(c2ccccc2)NC1c1ccccc1 (stereo unspecified) | 60* | 0 | -3 | 75* | 32 | 21 | 60*
CCc1ccc(-c2n[nH]nc2C2=CC(=O)C[C@H](c3ccc(F)cc3)C2)cc1 | 36 | 0 | 1 | 61* | 12 | 5 | 40
Nc1c(C(=O)Nc2ccccc2)sc2nc3c(c(-c4ccco4)c12)CCCC3 | -52 | -4 | -34 | 51* | 11 | -164 | 34
C[C@H](O)[C@@H]1CN2CCc3c([nH]c4ccc(-c5ccc6c(c5)OCO6)cc34)[C@@H]2C[C@@H]1N(C)C(=O)Nc1ccc(F)cc1 | 70* | 5 | -40 | 65* | 22 | -8 | 52*
O=C(O)c1ccc(NC2=C(N3CCOCC3)C(=O)c3ccccc3C2=O)cc1 | -2 | 5 | 2 | 9 | -43 | 6 | nt
CCOC(=O)c1ccc(NC(=O)c2c(N)n(Cc3ccccc3)c(=O)[nH]c2=O)cc1 | 10 | -54 | -48 | 58* | 27 | 3 | 33
Cc1cc2oc(=O)cc(CN3CCCCC3)c2cc1Cl | -9 | nt | -20 | 12 | -4 | -15 | nt
CCOC(=O)N1C(=O)[C@](CC)(c2ccccc2)N1C(=O)OCC | 42 | 16 | 1 | 56* | 62 | 30 | 21
CC(C)C(OC(=O)c1nsc(Cl)c1Cl)C(=O)NCc1ccccc1 (stereo unspecified) | 17 | 4 | 2 | 0 | 0 | 12 | nt
C[C@@H](NC(=O)c1coc(=O)c(Br)c1)c1ccccc1 | 99* | -54 | -6 | 74* | 16 | 10 | 60*
CCOc1ccc(CCN2C(=S)N([C@@H](CC(C)C)CN3CCCC3CN3C(=S)NC[C@@H]3CC(C)C)C[C@@H]2Cc2ccc(O)cc2)cc1 (stereo partly specified) | 10 | 2 | -9 | 53* | 18 | -20 | 63*
COc1cc([N+](=O)[O-])cc2sc(NC(=O)C(C)(C)C)nc12 | 2 | 6 | 11 | 1 | -15 | -6 | nt
CCN1CCN(Cc2ccc(NC(=O)c3ccc(C)c(NC(=O)c4cc(-c5ccc(Br)cc5)n[nH]4)c3)cc2C(F)(F)F)CC1 | 41 | 44* | -25 | 51* | 12 | -22 | 67*
CN(CC(=O)Nc1ccccc1C(F)(F)F)C(=O)c1cc(-c2cccs2)nn1-c1ccccc1 | 34 | -6 | -5 | 14 | -10 | 14 | nt
COc1ccc(-c2cn[nH]c2-c2ccc(OCc3ccc([N+](=O)[O-])cc3)cc2O)cc1 | -1 | 25 | 2 | 70* | 66 | -1 | 82*
NC(=O)c1cccc(-c2noc(-c3ccccc3F)n2)c1 | -159 | 11 | 11 | -28 | 1 | -156 | nt
Nc1ncnc2c1ncn2[C@@H]1O[C@H](CO)C[C@H]1O | 3 | -20 | -1 | 6 | -17 | -2 | nt
Cc1onc(-c2ccccc2)c1C(=O)N1CCCSC1=Nc1ccccc1 | 5 | 2 | 2 | 56*! | -17 | 10 | -17
O=C(c1cccc(S(=O)(=O)N2CCCC2)c1)N1CCOCC1 | -2 | -1 | -3 | -6 | -5 | 5 | nt
CCc1cc2cc3c(cc2nc1SCC(=O)Nc1cc(C)on1)OCO3 | 34 | -1 | -42 | 55* | nt | 0 | 43*
CCCCC(=O)/C=C/n1c(=S)oc2ccccc21 | 101* | -23 | -36 | 90* | -47 | -43 | -143
O=C(O)Cc1ccc(C(=O)c2ccccc2)s1 | 8 | 2 | 7 | -2 | nt | 10 | nt
COc1cc(O)c(CC=C(C)C)c(O)c1C(=O)CCc1ccc(O)cc1 | 13 | -42 | -4 | 52* | -3 | -303 | 44*
Cc1cccc(-c2cc3nc(C)cc(NCCCN(C)C)n3n2)c1 | -10 | 1 | -10 | -20 | -13 | -42 | nt
COc1ccc(C)c2sc(N(CCN(C)C)C(=O)/C=C/c3cccs3)nc12 | 50* | 0 | -35 | 56* | -16 | 8 | 9
SMILES | Peg3 promoter | LMP1 NFkB inh | KKLEB tox | CF NFkB inh | Shn3 3UTR inh | HIF-2a inh | CF NFkB conf
CC(C)(C)c1cc(CP(=O)(c2ccccc2)c2ccccc2)cc(C(C)(C)C)c1O | 35 | 10 | 6 | 19 | 13 | 22 | nt
CN(Cc1cc(Cl)cc(Cl)c1O)Cc1c(O)ccc2ccccc12 | 18 | 12 | -17 | 59* | -12 | 12 | 8
CC(=O)[C@@]1(O)CCC2C3C=CC4=CC(=O)CC[C@]4(C)C3CC[C@@]21C (stereo partly specified) | 2 | 4 | -5 | 8 | -1 | 5 | nt
O=C(NN1CCOCC1)c1cc(-c2cccs2)nc2ccccc12 | 6 | 0 | -1 | 5 | -9 | 8 | nt
NC(c1csc(NC(=O)Nc2cccc(Cl)c2)n1)c1ccccc1Cl (stereo unspecified) | 100* | nt | -16 | 91* | 2 | -43 | 77*
CC(C)C[C@H]1CNC(=S)N1C[C@H]1CCCN1C[C@H](Cc1ccccc1)N1C[C@H](Cc2ccc(O)cc2)N(CCc2ccccc2)C1=S | 12 | nt | -11 | 66* | -4 | -14 | 31
COc1ccc2c(-c3ccc(OCCN4CCOCC4)cc3)c(-c3ccccc3OC)sc2c1 | -9 | -4 | -22 | -2 | 2 | 5 | nt
O=C1/C(=C/c2cccnc2)CCc2c1[nH]c1ccccc21 | -127 | 11 | -14 | 70* | 55 | -200 | 84*
N#C/C(=C/c1ccc(N2CCOCC2)o1)c1ccc(Br)cc1 | -146 | -51 | -4 | -51 | 55 | -127 | nt
O=C1C=C(Nc2ccc(O)cc2)C(=O)c2ccccc21 | -213 | 3 | -7 | 14 | -39 | -221 | nt
CCOc1ccccc1-n1c(SCC(=O)N2CCOCC2)nc2ccccc2c1=O | 18 | 3 | 0 | -14 | 0 | 3 | nt
CCN1CCN(C(=O)c2cnn3c(C(F)F)cc(-c4ccc(C)cc4)nc23)CC1 | 8 | -13 | 1 | -12 | 7 | 9 | nt
COc1cccc(CNC(=O)CN2CCC(c3nc4ccc(C)cc4[nH]3)CC2)c1 | 5 | 2 | -13 | 56* | 3 | 19 | 10
Cc1ccc(C(=O)N/N=C/c2ccc(-c3cccc(C(F)(F)F)c3)o2)cn1 | 17 | 3 | 7 | 13 | 15 | 15 | nt

Source: PubChem (several laboratories)
